The values below come from PubChem BioAssay (NCATS).

The target of test [1] is Bile acid receptor (Homo sapiens) (UniProt Q96RI1). The experiment in a line: qHTS assay for small molecule agonists of farnesoid X receptor signaling (AID 588527).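 Note: series mostly up to about 77 µM; 0% = vehicle basal and 100% = reference agonist.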 The settings on record: HEK293T FXR-UAS-bla, beta-lactamase ratio, 16 h; stronger effect = higher value. The method in brief: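 Quantitative HTS used FXR-UAS-bla HEK293T cells with 16 h compound incubation at 37 C. EC50 values came from concentration-response curves normalized to chenodeoxycholic acid.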
A general note: Quantitative high-throughput screening tests each substance at several concentrations.

Test [2] concerns the target Peroxisome proliferator-activated receptor delta (Homo sapiens) (UniProt Q03181). As to the kind of experiment: qHTS assay for small molecule agonists of peroxisome proliferator-activated receptor delta signaling (AID 588534).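 Note: 0% = DMSO basal wells and 100% = positive control agonist at 10 µM.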 The method in brief:
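Cells carrying a PPAR-delta beta-lactamase reporter were treated with compounds for 18 h at 37 °C in agonist mode. CCF4 fluorescence was read after 2 h; EC50 and efficacy from Hill fits.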

Test [3] has as its target Estrogen receptor (Homo sapiens) (UniProt P03372). As to the kind of experiment: qHTS assay for small molecule agonists of estrogen receptor alpha signaling (AID 588514).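 Note: 0% = vehicle only and 100% = reference agonist; nearly all actives have a fitted effect of over 70% in size.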 The method in brief:
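ER-alpha-UAS-bla GripTite HEK293 cells, 5000/well in 2% charcoal/dextran-stripped FBS medium, treated with compound titrations 18 h at 37 C. CCF4 beta-lactamase read by fluorescence after 2 h RT; normalised to 20 nM 17-beta-estradiol (100%) and DMSO (0%), Hill fit for EC50 and efficacy.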

Test [4] addresses Glucocorticoid receptor (Homo sapiens) (UniProt P04150). The experiment in a line: qHTS assay for small molecule agonists of glucocorticoid receptor signaling (AID 588532; active = well fitted curve in the direction sought with a large enough effect in the signal ratio, with a control signal flat; the % refers to the signal ratio;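 note: 100% = dexamethasone at 0.1 µM and 0% = DMSO only wells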). The settings on record: HeLa MMTV-bla, beta-lactamase ratio, agonist, 18 h; stronger effect = higher value; percent of dexamethasone control, DMSO zero. The method in brief:
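HeLa GRE-bla reporter cells; 18 h compound exposure at 37 C; 2 h CCF4 loading at room temperature; fluorescence at 460 and 530 nm; EC50 by Hill equation.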

Test [5] shares this target. The experiment in a line: qHTS assay for small molecule antagonists of glucocorticoid receptor signaling (AID 588533; active = well fitted inhibition curve with a large enough effect in the signal ratio, with a control signal flat, not every such curve was filed as active; the % refers to the signal ratio; note: potency is the fitted concentration of half-maximal effect). In short, it runs like this: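 Antagonist-mode qHTS: compound titrations added to GRE-bla HeLa cells, then dexamethasone 2 nM final; 18 h, 37 C. CCF4 FRET fluorescence normalized to dexamethasone and DMSO; IC50 from Hill fit.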
Test [6] can be described thus: qHTS assay for small molecule antagonists of peroxisome proliferator-activated receptor delta signaling (AID 588535; active = well fitted inhibition curve with a large enough effect in the signal ratio, with a control signal flat, not every such curve was filed as active; the % refers to the signal ratio;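 for max response: cells co-treated with a PPAR-delta agonist as stimulator during compound exposure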). The settings on record: HEK293T PPARd-UAS-bla, beta-lactamase FRET ratio, 18 h; 460 nm channel. In short, it runs like this:
(§1)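 Antagonist-mode beta-lactamase reporter (GeneBLAzer PPAR-delta-UAS-bla) in HEK293T cells, 2% charcoal/dextran FBS, 4000 cells/well. Compound titrations, 18 h at 37 C; CCF4 ratio read, IC50 and efficacy from Hill fits.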

Test [7] deals with Peroxisome proliferator-activated receptor delta (Homo sapiens) (UniProt Q03181). The test is described as above. In short, it runs like this: as §1
Test [8] deals with Vitamin D3 receptor (Homo sapiens) (UniProt P11473). As to the kind of experiment: qHTS assay for small molecule antagonists of vitamin D receptor signaling (AID 588541).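 Note: receptor activated by calcitriol during compound treatment; series mostly up to about 77 µM; % is set by controls: 0 for no effect and ±100 for the full control effect.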 In short, it runs like this: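 VDR-UAS-bla HEK293T cells in 2% charcoal-stripped FBS were stimulated with 1-alpha,25-dihydroxyvitamin D3 (3 nM final) plus compound for 16 h at 37 C. The beta-lactamase CCF4 readout was normalized to 50 nM agonist and DMSO, and Hill fits gave IC50.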

Test [9] has the same target. As to the kind of experiment: qHTS assay for small molecule agonists of vitamin D receptor signaling (AID 588543).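 Note: 0% = DMSO basal and 100% = reference agonist control.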 In short, it runs like this:
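Reporter cells (HEK293T, VDR-UAS-bla) were seeded in medium with 2% charcoal-stripped serum and incubated 5 h, then compounds in concentration series were added for 16 h at 37 °C. Stimulation was scaled between DMSO basal and 50 nM 1α,25-dihydroxyvitamin D3.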

The nature of test [10]: qHTS assay for small molecule agonists of retinoid X receptor alpha signaling (AID 588544).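 For activation: 0% = DMSO basal wells and 100% = reference agonist.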 The settings on record: HEK293T RXRa-UAS-bla, beta-lactamase reporter, 18 h; 530 nm emission.
The target of test [11] is Retinoic acid receptor RXR-alpha (Homo sapiens) (UniProt P19793). The description is as above.

Several values for one entry are separate records, joined by “and”; a condition that tells them apart may be missing. Equal values may be shown once. Inconclusive results are not listed. Activity calls are given as the source filed them. Unless noted, calls come from the whole dose curve.

Sequence of Peroxisome proliferator-activated receptor delta (Homo sapiens) (Q03181 whole entry, looked up): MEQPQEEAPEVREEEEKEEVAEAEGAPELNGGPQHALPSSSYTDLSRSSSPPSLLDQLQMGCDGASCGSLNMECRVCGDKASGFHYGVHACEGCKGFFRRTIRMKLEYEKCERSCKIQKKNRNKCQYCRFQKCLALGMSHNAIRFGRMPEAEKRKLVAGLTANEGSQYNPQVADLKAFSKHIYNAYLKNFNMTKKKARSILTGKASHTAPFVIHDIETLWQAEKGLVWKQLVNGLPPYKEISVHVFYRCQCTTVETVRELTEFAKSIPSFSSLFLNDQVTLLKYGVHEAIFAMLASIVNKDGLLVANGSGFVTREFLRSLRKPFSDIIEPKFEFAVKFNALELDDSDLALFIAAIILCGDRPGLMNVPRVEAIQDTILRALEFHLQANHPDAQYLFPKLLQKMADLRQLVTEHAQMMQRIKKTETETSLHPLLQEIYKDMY
Sequence of Glucocorticoid receptor (Homo sapiens) (P04150 whole entry, looked up): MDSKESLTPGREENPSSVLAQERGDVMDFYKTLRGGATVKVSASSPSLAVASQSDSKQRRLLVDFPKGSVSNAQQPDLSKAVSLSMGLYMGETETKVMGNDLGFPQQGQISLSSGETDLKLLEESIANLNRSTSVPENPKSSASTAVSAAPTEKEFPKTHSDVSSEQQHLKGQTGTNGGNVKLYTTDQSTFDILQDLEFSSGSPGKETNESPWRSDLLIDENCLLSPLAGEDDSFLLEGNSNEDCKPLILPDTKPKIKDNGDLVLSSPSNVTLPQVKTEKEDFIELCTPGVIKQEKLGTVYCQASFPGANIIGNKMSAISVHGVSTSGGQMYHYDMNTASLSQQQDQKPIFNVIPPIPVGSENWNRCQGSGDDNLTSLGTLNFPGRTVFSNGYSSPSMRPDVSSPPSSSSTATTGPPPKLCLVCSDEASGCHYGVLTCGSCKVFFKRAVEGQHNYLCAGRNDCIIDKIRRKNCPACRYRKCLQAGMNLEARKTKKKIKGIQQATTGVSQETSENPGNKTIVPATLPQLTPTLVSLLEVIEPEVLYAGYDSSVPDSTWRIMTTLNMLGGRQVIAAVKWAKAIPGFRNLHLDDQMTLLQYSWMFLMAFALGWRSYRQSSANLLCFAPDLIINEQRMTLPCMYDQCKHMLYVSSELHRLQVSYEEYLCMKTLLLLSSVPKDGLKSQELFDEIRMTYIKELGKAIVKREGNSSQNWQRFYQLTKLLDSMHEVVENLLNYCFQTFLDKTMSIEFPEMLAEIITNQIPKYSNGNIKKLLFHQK
Sequence of Bile acid receptor (Homo sapiens) (Q96RI1 whole entry, looked up): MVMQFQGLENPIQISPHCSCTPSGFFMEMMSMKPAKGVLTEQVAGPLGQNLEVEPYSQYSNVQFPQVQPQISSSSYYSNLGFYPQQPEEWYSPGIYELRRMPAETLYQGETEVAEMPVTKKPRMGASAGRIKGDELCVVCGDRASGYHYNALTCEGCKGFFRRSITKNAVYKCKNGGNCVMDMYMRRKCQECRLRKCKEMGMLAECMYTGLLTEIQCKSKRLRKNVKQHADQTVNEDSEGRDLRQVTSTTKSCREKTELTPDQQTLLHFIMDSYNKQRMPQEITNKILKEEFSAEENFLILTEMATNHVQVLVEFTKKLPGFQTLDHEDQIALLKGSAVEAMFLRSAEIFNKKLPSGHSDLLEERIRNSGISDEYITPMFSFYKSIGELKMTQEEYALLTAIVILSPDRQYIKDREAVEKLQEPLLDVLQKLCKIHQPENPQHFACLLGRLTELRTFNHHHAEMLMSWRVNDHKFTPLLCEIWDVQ
Sequence of Vitamin D3 receptor (Homo sapiens) (P11473 whole entry, looked up): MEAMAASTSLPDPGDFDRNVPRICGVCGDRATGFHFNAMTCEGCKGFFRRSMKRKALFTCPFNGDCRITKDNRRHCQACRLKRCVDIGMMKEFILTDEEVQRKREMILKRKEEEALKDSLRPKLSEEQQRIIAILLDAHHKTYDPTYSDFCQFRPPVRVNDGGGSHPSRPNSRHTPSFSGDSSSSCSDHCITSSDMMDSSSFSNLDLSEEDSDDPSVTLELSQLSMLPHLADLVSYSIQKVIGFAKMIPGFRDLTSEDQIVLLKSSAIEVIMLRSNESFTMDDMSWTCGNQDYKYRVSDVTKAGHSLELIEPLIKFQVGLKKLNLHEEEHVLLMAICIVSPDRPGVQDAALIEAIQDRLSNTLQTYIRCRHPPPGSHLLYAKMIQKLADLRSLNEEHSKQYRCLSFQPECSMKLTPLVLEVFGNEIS
Sequence of Retinoic acid receptor RXR-alpha (Homo sapiens) (P19793 whole entry, looked up): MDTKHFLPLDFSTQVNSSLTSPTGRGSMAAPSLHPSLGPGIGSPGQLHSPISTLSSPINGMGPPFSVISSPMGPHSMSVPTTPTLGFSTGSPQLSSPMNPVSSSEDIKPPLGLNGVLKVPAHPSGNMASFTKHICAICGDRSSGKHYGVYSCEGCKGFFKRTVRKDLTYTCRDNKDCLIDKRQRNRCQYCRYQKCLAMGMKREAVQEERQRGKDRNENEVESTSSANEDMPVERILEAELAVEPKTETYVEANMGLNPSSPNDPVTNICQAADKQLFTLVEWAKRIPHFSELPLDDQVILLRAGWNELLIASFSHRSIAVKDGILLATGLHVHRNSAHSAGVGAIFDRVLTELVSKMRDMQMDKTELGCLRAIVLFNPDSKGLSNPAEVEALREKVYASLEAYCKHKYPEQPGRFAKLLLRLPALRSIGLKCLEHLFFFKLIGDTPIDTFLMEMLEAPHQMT
Sequence of Estrogen receptor (Homo sapiens) (P03372 whole entry, looked up): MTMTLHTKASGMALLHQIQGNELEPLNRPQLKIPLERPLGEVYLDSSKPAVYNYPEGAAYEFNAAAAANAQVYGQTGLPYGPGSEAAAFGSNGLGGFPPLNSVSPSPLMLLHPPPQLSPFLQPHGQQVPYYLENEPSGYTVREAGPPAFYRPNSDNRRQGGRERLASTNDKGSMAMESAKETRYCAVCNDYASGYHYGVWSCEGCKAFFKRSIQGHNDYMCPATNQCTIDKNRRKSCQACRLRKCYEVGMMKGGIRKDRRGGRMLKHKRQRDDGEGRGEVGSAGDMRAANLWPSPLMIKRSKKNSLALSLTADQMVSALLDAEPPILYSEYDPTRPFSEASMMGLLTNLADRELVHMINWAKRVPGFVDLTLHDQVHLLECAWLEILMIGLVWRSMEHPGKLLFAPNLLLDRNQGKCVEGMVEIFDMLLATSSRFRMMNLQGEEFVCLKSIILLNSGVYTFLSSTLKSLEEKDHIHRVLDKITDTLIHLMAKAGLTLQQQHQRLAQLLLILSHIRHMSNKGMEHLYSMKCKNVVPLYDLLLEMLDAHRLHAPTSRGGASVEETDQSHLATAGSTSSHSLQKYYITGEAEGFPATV

For `O=C1c2cccc(O)c2C(=O)c2c(O)cccc21`, the activation in [1] is -5% (inactive). In addition, the result in [2] was inactive.

`Oc1ccc(/C=C/c2cc(O)cc(O)c2)cc1`: in test [1], the activation was -3.05% (inactive) and -1.39% (inactive). Further, in test [2], the result was inactive.

Consider `CCOC(=O)C(C)(C)Oc1ccc(Cl)cc1`, for which the activation in test [1] was 1.97% (inactive). Also, the compound was called inactive in test [2].

As to `c1ccc2[nH]c(-c3cscn3)nc2c1`, in test [1], the activation was -0.341% (inactive) and 3.24% (inactive). Besides, in test [2], the compound was called inactive.

`O=C(Nc1ccc(Cl)cc1)Nc1ccc(Cl)c(Cl)c1`: the activation in test [1] was 1.41% (inactive).

In the case of `O=C(OCc1ccccc1)c1ccc(O)cc1`, the activation in test [1] is 1.11% (inactive).

Regarding `CC/C(=C(/CC)c1ccc(O)cc1)c1ccc(O)cc1`, the activation in test [1] is 2% (inactive) and 5.54% (inactive).

In the case of `C[C@]12CC[C@@H]3c4ccc(O)cc4CC[C@H]3[C@@H]1CCC2=O`, the activation in test [1] is 5.41% (inactive).

With `O=C(CCl)c1ccc(Cl)cc1Cl`, in test [3], the Potency entry is “inactive”. In addition, the activation in [4] is -10.9% (inactive). Besides, the Potency in test [5] is 14.1 µM (active). For the same compound, in [2], the result was inactive.

In the case of `Cc1cc(C(C)(C)C)c(O)c(C(C)(C)C)c1`, the activation in test [1] is 9.91% (inactive) and 2.64% (inactive). In [2], the compound was called inactive.

Turning to `CN(C)c1ccc(C(=C2C=CC(=[N+](C)C)C=C2)c2ccc(N(C)C)cc2)cc1`, the activation in test [1] is -3.58% (inactive) and -3.47% (inactive).

As for `CCN(CC)CCOc1ccc(/C(=C(\Cl)c2ccccc2)c2ccccc2)cc1`, the activation in [1] is 1.52% (inactive).

For `O=c1ccc2ccccc2o1`, in test [1], the activation is 2.18% (inactive) and -1.67% (inactive).

With `Cc1ccc(O)cc1`, the activation in test [1] was -0.678% (inactive). Besides, in test [2], the call was inactive.

Turning to `Oc1c(Cl)cc(Cl)cc1Sc1cc(Cl)cc(Cl)c1O`, in test [1], the activation is -0.242% (inactive).

As for `CC(O)COc1ccccc1` (stereo not given), the activation in test [1] is -2.72% (inactive). The compound was classed as inactive in test [2].

With `CCCCC1C(=O)N(c2ccccc2)N(c2ccccc2)C1=O`, the activation in [1] is -3.79% (inactive) and -9.64% (inactive).

As to `COc1ccc2cc3[n+](cc2c1OC)CCc1cc2c(cc1-3)OCO2`, in [1], the activation is -1.09% (inactive).

For `Cn1cnc2c1c(=O)[nH]c(=O)n2C`, the activation in [1] is 0.0385% (inactive). Also, the outcome in test [2] was inactive.

Regarding `Cc1c(N(C)C)c(=O)n(-c2ccccc2)n1C`, the activation in test [1] is -2.31% (inactive). The compound was classed as inactive in test [2].

As for `CCOP(=S)(OCC)O/N=C(\C#N)c1ccccc1`, the activation in [1] was 8.69% (inactive); in [4], -3.68% (inactive). Also, the Potency entry in test [5] is “inactive”. In addition, the compound was called inactive in test [2].

In the case of `O=C1C(c2[nH]c3ccccc3c2O)=Nc2ccccc21`, the activation in [1] was 0.121% (inactive). In addition, in test [2], the result was inactive.

Regarding `CCOc1ccccc1C(N)=O`, in test [1], the activation is -0.664% (inactive). For the same compound, the compound was called inactive in test [2].

For the compound `CNC(=O)Oc1ccc2c(c1)[C@]1(C)CCN(C)[C@@H]1N2C`, the activation in [1] was 1.98% (inactive). Moreover, the result in test [2] was inactive.

Consider `CCOc1ccc(NC(C)=O)cc1`, for which the activation in test [1] is 0.406% (inactive) and 4.82% (inactive).

Take `CCN(CC)C(=O)c1cccc(C)c1`: the activation in test [1] is 0.006% (inactive) and -2.52% (inactive). The outcome in test [2] was inactive.

Regarding `C=CCOC(Cn1ccnc1)c1ccc(Cl)cc1Cl` (stereo not given), in test [4], the activation was -7.13% (inactive) and -8.27% (inactive). The Potency result in [5] and in test [7] was “inactive” in each case. Besides, the max response was -52.6% and -29.4% in test [6]; -17.1% and -12.6% in test [10]. In addition, the result in [8], in [9] and in test [11] was inactive.

In the case of `COP(=O)(OC)C(O)C(Cl)(Cl)Cl` (stereo not given), the activation in test [4] is 3.67% (inactive). In addition, in test [9], the outcome was inactive.
